Bioassay records: PubChem, National Center for Advancing Translational Sciences (NCATS)
Shiga toxin inh: blocks Shiga toxin action in Vero cells; Vero cells, Shiga toxin protein synthesis inhibition reporter; 9.2% of 290,000 active; inhibition, % at 38.7 µM; in the data active means inhibition mostly above about 28%, no sharp cut-off; inactive means mostly below about 43%; further: 0% is about no effect
LASV entry inh: blocks Lassa virus binding to or entry into cells; Lassa virus pseudotype entry inhibition, cell reporter; Potency, µM (doses to about 37.9 µM), for the others: top-dose activity change, negative = inhibition, actives largely listed as inhibitors; 1.2% of 300,000 active; AID 540256; calls by dose curve; tested in HEK293 cells; further: potency means the concentration at half of the fitted maximal effect; on the % scale 0 is the no-effect control and ±100 the full control effect; nearly all actives have a fitted effect of over 50% in size
CHX counter: affects cycloheximide protein synthesis inhibition readout, counter-screen. cell reporter, cycloheximide protein synthesis inhibition counterscreen. max response, %. 12% of 300,000 active; in the data active means max response mostly above about 13%, no sharp cut-off; inactive means mostly below about 14%; further: read at 38.3 µM for the half of the compounds with a filed dose; 0% is about no effect
Marburg entry inh: inhibitors of Marburg virus binding or cell entry | AID 540276 | Potency, µM (highest dose often 37.8 µM), inactives show top-dose activity change, negative = inhibition, usual class: inhibitors | 1.8% of 300,000 active | Marburg virus pseudotyped entry inhibition, cell reporter; calls by dose curve; tested in HEK293 cells; further: potency means the concentration at half of the fitted maximal effect; on the % scale 0 is the no-effect control and ±100 the full control effect
* = called active by the depositor; ? = inconclusive; nt = no result given; + = active, no number; [ ] = another dose, or the depositor's remark. This is a sample that favours compounds with a hit; in the whole collection about 12% have one here.

SMILES	Shiga toxin inh	LASV entry inh	CHX counter	Marburg entry inh
Cc1cccc(OCc2nnc(SCC(=O)c3cccs3)n2C)c1C	39	-29%[14.3 µM]	21*	-12%
C=CCn1c(C)cc(C(=O)COc2ccc(S(=O)(=O)N3CCCC3)cc2[N+](=O)[O-])c1C	14	2%	13*	14%
N#C/C(=N\Nc1ccc([N+](=O)[O-])cc1)C(=N)N1CCOCC1	69*	12%	46*	1%
O=C(CCc1ccccc1)c1ccc2c(c1)OCCCO2	125*	?	69*	22%
O=C(Nc1ccccc1)Nc1ccc2c(c1)CCC2	156*	nt	81*	nt
CC(C)N1C(=O)CC(Nc2ccc(N3CCOCC3)cc2)C1=O (stereo not given)	30	0%	39*	19%
Cc1occc1C(=O)N/N=C/c1ccc2c(c1)OCO2	67*	?	26*	?
Cc1cccc2sc(NC(=O)CN(C)S(=O)(=O)c3cccs3)nc12	45*	-15%	15	-23%
Cc1ccc(S(=O)(=O)NCCSc2nnnn2-c2ccc(C(N)=O)cc2)cc1	11	nt	8	-3%
O=C(c1ccc(CSc2nc3ccncc3n2Cc2cccc(F)c2)cc1)N1CCCCCC1	nt	-19%[46.1 µM]	nt	-1%[46.1 µM]
COc1cccc(-c2csc(N3CCN(C(=S)Nc4ccccc4)CC3)n2)c1	-4	-10%	1	21%
COc1ccc(CCCC(=O)NCCc2ccccc2)cc1	9	nt	5	nt
O=C(Oc1ccc2cc(Br)ccc2c1)N1CCCCCC1	58*	24%	48*	-2%
COc1cc(C)ccc1OCc1cc(C(=O)NCCN2CCCC(O)C2)no1 (stereo not given)	5	8%	-2	-7%
CN=c1scc(-c2ccco2)n1/N=C/c1ccc(O)c(O)c1	16	?	4	?
COc1ccc(OC)c(CNC(=O)c2ccc(NC(=O)c3nsc4ccccc34)cc2)c1	nt	-14%[46.1 µM]	nt	nt
COc1ccc(NC(=O)O/N=C/c2ccc(Br)cc2)cc1	37	6%	15	?
O=C(Nc1ccc2oc(-c3ccccc3F)nc2c1)c1ccc2c(c1)OCCO2	72*	0%	28*	?
O=C(Nc1ccc(F)cc1)c1ccccc1F	114*	16%	42*	24%
O=C(OCC(=O)c1ccc[nH]1)c1ccc(Cl)c(Cl)c1	nt	25%[46.1 µM]	nt	7%[46.1 µM]
c1cc(Nc2cccc3nccnc23)c2nccnc2c1	-9	?	-2	?
CCOc1ccc(C(=O)/C=C/Nc2ccc(S(=O)(=O)Nc3onc(C)c3C)cc2)cc1	85*	-9%	20*	19%
Cc1nnnn1/C(=C\c1ccccc1)C(=O)OCC(=O)NC(C)(C)C	-5	-19%	3	6.3µM*
O=C1CC(/C=C/c2ccccn2)=Nc2ccccc2N1	57*	?	22*	-1%[46.1 µM]
CCCN(CCC)c1c([N+](=O)[O-])cc(S(N)(=O)=O)cc1[N+](=O)[O-]	-26	nt	-7	nt
SMILES	Shiga toxin inh	LASV entry inh	CHX counter	Marburg entry inh
CC(=O)c1cccc(NC(=O)c2ccc3ccccc3c2)c1	nt	nt	28*	nt
O=C(Nc1ccc2c(c1)CCC2)c1cc(S(=O)(=O)Nc2ccc(F)cc2)c(Cl)cc1Cl	29	?	19*	?
COc1ccc(C(=O)C(Cc2ccccc2)N(C)C)cc1 (stereo not given)	42*	14%	31*	2%
COc1ccc(NC(=O)CS(=O)c2ccccc2Cl)cc1 (stereo not given)	36	3%[46.1 µM]	15*	?
Cc1ccc(S(=O)(=O)CC(CN2CCOCC2)N2CCOCC2)cc1 (stereo not given)	-6	-4%	-1	?
N#C/C(=N\Nc1ccccc1)C(=N)N1CCCCC1	61*	-22%	28*	?
Cc1cc(OCC(=O)NNC(=O)c2cccs2)ccc1Br	13	14%[46.1 µM]	-3	6%[46.1 µM]
COC(=O)c1ccc2c(c1)c(C#Cc1ccccc1)c(-c1ccccc1)n2C	+	nt	60*	nt
Cc1ccc(C)c(NC(=O)CSc2ccc(-c3ccco3)nn2)c1	8	19%	1	8%
COC1CCCCC1C1CCN(C(=O)c2cccs2)CC1 (stereo not given)	nt	nt	nt	-7%
Cc1cccc(OCc2nc(-c3cccnc3)no2)c1	+	?	15*	4%
COc1ccccc1C(=O)Nc1ccccc1OCc1cc(=O)n2cc(C)sc2n1	nt	?	nt	-21%[46.1 µM]
COc1cc(C(=O)NCc2nnc(SCC(=O)NCc3ccco3)o2)cc(OC)c1OC	-13	-2%[46.1 µM]	-3	6%[46.1 µM]
Cc1csc(NC(=O)CCc2nc3ccccc3s2)n1	37	19%	24*	?
O=C(O)c1ccc(NC(=O)c2cccc(NC(=O)c3cccs3)c2)cc1	16	2%	-3	1%
Cc1ccc(S(=O)(=O)Oc2ccccc2/C=N/Nc2ccc(C(=O)O)cc2)cc1	30	nt	26*	nt
CC(=O)C1=C(c2ccc(C)c(C)c2)N(C(C)=O)n2c(nnc2-c2ccc(Cl)cc2)S1	nt	-2%[46.1 µM]	nt	nt
Cc1ccc(NC(=O)c2cccc3ccccc23)cc1	173*	26%	33*	9%
COc1cccc(NC(=S)NC(=O)/C=C/c2ccco2)c1	58*	?	31*	?
O=C(Nc1nc2ccccc2n1CCN1CCOCC1)c1ccc(COc2ccccc2Br)o1	-5	?	1	?
COc1cccc(/C=C/C(=O)Nc2cccc(C(C)=O)c2)c1OC	75*	nt	49*	nt
Cc1ccc(C(=O)Nc2ccc(C(F)(F)F)n(C)c2=O)cc1	87*	?	45*	-4%[46.1 µM]
CN(C)CCNS(=O)(=O)c1ccc(N2CCN(c3ccc(F)cc3)CC2)c([N+](=O)[O-])c1	-11	?	0	18µM*
O=C(Cc1ccccc1)Nc1ccccc1C(=O)O	76*	-5%	35*	26%
CCN(CC)S(=O)(=O)c1cccc(NC(=O)c2cc3ccccc3o2)c1	55*	?	22	9%
SMILES	Shiga toxin inh	LASV entry inh	CHX counter	Marburg entry inh
C/C(=N/NC(=O)c1ccco1)c1ccc(NC(=O)c2ccc(Br)o2)cc1	96*	0%	62*	7%
Cc1ccc(C(=O)Nc2ccccc2OC(F)F)cc1	45*	2%	37*	28%
Cc1ccc2nc(C)cc(N/N=C/c3cccc(O)c3)c2c1	11	?	1	?
CC(=O)c1c(O)c(C)c(O)c2c1OC1=CC(=O)[C@H](C(C)=O)C(=O)[C@]12C	nt	nt	nt	11%
CCOc1ccc(NC(=O)C2CCN(c3nnc(-n4c(C)ccc4C)s3)CC2)cc1	nt	4%[46.1 µM]	nt	-2%[46.1 µM]
CCOCCCNC(=O)c1cc(Sc2cccc(Cl)c2)nc2ccccc12	nt	-16%[46.1 µM]	nt	nt
COc1ccc(/C=N/NC(=O)/C(=C/c2ccccc2)CCO)cc1	13	-13%	12*	0%
COc1ccc(C(=O)/C=C\N2CCOCC2)cc1	-15	-9%	16	15%
Cc1ccc(Nc2ncccc2C(N)=O)cc1	119*	?	94*	11%
CC(=O)Nc1cccc(NC(=O)COc2nncc3ccccc23)c1	-17	-21%	-2	-18%
